# Laboratory results from PubChem BioAssay AID376 (PDSP, 2006).
# The campaign covered roughly 2,000 compounds. About 250 (12%) were called active. No stated cut-off is given here; in the data, active means hERG blockade below about -20% or above about 20%; inactive means in between. The entries come from a sample that favours actives as a whole.
# Target: Voltage-gated inwardly rectifying potassium channel KCNH2 (Homo sapiens) (UniProt Q12809)
# Experiment: KCNH2 potassium channel function modulators, cell-based (AID 376);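 further: 0% = buffer alone and 100% = reference blocker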
# Conditions: hERG-expressing cells, channel activity single-concentration screen; concentration not given here
# Chain of Voltage-gated inwardly rectifying potassium channel KCNH2 (Homo sapiens) (Q12809 whole entry, looked up): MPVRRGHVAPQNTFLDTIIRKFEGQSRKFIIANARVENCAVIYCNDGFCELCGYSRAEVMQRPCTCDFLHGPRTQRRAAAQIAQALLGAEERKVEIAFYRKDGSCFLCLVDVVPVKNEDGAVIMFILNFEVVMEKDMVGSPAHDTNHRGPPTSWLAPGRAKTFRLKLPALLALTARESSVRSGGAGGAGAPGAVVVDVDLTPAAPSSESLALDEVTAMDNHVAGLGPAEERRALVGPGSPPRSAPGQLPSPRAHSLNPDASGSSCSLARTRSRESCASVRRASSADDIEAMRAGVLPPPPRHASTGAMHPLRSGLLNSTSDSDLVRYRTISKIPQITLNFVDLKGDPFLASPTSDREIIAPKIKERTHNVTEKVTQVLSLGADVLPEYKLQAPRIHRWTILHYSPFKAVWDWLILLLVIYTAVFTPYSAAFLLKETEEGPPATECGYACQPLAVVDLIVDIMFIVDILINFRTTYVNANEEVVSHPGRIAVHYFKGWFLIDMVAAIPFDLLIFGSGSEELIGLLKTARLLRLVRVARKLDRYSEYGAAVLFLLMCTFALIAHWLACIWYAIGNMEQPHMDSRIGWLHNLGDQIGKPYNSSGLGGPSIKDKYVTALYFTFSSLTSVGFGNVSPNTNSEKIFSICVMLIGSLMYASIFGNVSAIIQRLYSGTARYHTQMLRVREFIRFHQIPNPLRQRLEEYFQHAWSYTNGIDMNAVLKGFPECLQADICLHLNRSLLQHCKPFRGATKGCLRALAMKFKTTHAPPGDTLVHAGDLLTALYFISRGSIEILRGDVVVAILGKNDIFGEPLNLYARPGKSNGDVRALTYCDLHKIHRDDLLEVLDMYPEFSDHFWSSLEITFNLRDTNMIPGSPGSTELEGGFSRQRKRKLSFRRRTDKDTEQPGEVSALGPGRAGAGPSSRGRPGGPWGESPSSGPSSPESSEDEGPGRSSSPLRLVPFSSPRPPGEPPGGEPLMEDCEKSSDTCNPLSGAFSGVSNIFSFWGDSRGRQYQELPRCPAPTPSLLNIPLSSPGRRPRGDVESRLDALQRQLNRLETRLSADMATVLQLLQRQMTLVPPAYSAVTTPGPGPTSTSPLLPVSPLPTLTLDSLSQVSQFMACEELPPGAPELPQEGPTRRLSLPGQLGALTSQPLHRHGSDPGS
row,SMILES,hERG blockade
1,c1ccc(B2OCC(C3OB(c4ccccc4)OC4COB(c5ccccc5)OC43)O2)cc1 (stereo unspecified),2.69% (inactive)
2,Cn1c(=O)c2[nH]c(CS(=O)(=O)Cc3nc4c([nH]3)c(=O)n(C)c(=O)n4C)nc2n(C)c1=O,-2.72% (inactive)
3,NC(=O)CC=CCC(N)=O,1.92% (inactive)
4,CC12CCC3c4ccc(O)cc4CCC3C1CCC2OC(=O)CCC1CCCC1 (stereo unspecified),6.8% (inactive)
5,Cn1c(=O)c2[nH]c(CCNC(=O)c3ccccc3)nc2n(C)c1=O,-14% (inactive)
6,O=C1C(=Cc2ccccc2)C(NC2CCCCC2)c2ccccc21 (stereo unspecified),-0.193% (inactive)
7,NNC(=O)CCSc1ccccc1,3.37% (inactive)
8,O=C(O)C1C2C=CC(O2)C1C(=O)NCc1ccncc1 (stereo unspecified),-11% (inactive)
9,CCN(CC)CCN1c2ccccc2Sc2ccc3ccccc3c21,28.5% (active)
10,COC(=O)c1ccc(CCc2cc(O)ccc2O)cc1,11.9% (inactive)
11,Cc1cc(C)nc(NC(=O)COc2ccc(Cl)cc2)c1,16.6% (inactive)
12,Cc1cc(OCC(=O)O)c(Cl)cc1Cl,3.22% (inactive)
13,C[n+]1cccc(C=Cc2ccc3cccc(O)c3n2)c1,48.1% (active)
14,O=C(C[n+]1ccc2ccccc2c1)c1ccc2ccc3ccccc3c2c1,37.2% (active)
15,O=C(O)CC(CC(=O)O)C(=O)O,15.6% (inactive)
16,CN1CC(c2ccccc2)C(O)(C2(c3ccccc3)CN(C)CC(c3ccccc3)C2=O)C(c2ccccc2)C1 (stereo unspecified),20.8% (active)
17,COc1ccc(CSC2=C(C#N)C(=O)NC3(CCCCC3)S2)cc1,-27.9% (active)
18,O=C1c2cccc([N+](=O)[O-])c2C(=O)N1c1ncn[nH]1,24.2% (active)
19,O=C(O)c1cc(=O)[nH]c(SCc2ccccc2)n1,0.275% (inactive)
20,O=C(O)CCc1nc(-c2ccccc2-n2cccc2)no1,5.65% (inactive)
21,CN1CCCN(C)C1c1cc([N+](=O)[O-])ccc1O,11.9% (inactive)
22,O=C(O)c1ccc(Nc2ccnc3cc(Cl)ccc23)cc1O,-3.15% (inactive)
23,Nc1nc2c(ncn2C2C=CC(CO)C2)c(=O)[nH]1 (stereo unspecified),1.77% (inactive)
24,c1ccc(NCCSc2nc3ccccc3s2)cc1,-0.231% (inactive)
25,c1ccc(SC(Sc2ccccc2)c2ccc3c(c2)OCO3)cc1,15.6% (inactive)
26,O=C1c2ccccc2C(=O)c2c(NC3CCCCC3)ccc(Nc3ccc(S(=O)(=O)O)cc3)c21,16.1% (inactive)

row,SMILES,hERG blockade
1,CN(Cc1cc(C(C)(C)C)cc(Br)c1O)Cc1cc(C(C)(C)C)cc(Br)c1O,5.11% (inactive)
2,CC(OP(=O)(O)O)C(N)C(=O)O (stereo unspecified),-6.12% (inactive)
3,O=C(O)c1cc(-c2ccc(-c3ccc(-c4cc(C(=O)O)c5cc(Cl)ccc5n4)cc3)cc2)nc2ccc(Cl)cc12,-1.3% (inactive)
4,CC(C)c1ccc(C(C(=O)O)=C(O)C(=O)O)cc1,6.01% (inactive)
5,COc1cc(CN2CCCCC2)cc2cc(C(=O)O)c(=O)oc12,4.84% (inactive)
6,FC(F)(F)c1nc2nc(Cl)c(Cl)nc2n1CCCN1CCOCC1,-9.32% (inactive)
7,CC(=O)Nc1ccc(Cc2ccc3[nH]c(=O)cc(C)c3c2)cc1,0.318% (inactive)
8,O=C(Cn1ccc(=O)[nH]c1=O)Nc1ccc(C(=O)O)c(O)c1,-7.44% (inactive)
9,CC(=O)NC(Cc1ccc(O)cc1)C(=O)O (stereo unspecified),-8.5% (inactive)
10,CN(C)CCN(c1ccccn1)c1ccccn1,-15.1% (inactive)
11,CN(C)Cc1cc(C(F)(F)F)ccc1C(O)(c1ccccc1)c1ccccc1,21.7% (active)
12,O=C(O)C=CC(=O)Nc1cccc2c1-c1ccccc1C2=O,-8.93% (inactive)
13,Cc1ccc2nc(NN=Cc3cccc(C)n3)cc(C)c2c1,26.3% (active)
14,CCN(CC)CC[n+]1ccc2c(C)c3[nH]c4ccc(O)cc4c3c(C)c2c1,45.4% (active)
15,Cc1cc(N2CCCCC2)nc2ccc(Cc3ccc4nc(N5CCCCC5)cc(C)c4c3)cc12,81.4% (active)
16,c1ccc(CN2COc3c(ccc4c5c(ccc34)CN(Cc3ccccc3)CO5)C2)cc1,-6.83% (inactive)
17,O=C(O)C=C(C(=O)O)C12CCN3CC4=CCOC5CC(=O)NC1C5C4CC32 (stereo unspecified),20.4% (active)
18,O=S(=O)(O)c1cc(O)c2c(O)c(N=Nc3cccc4ccccc34)c(S(=O)(=O)O)cc2c1,9.29% (inactive)
19,CC12CCC(=O)C=C1CCC1C2C(O)CC2(C)C1CCC2(O)C(=O)CO (stereo unspecified),14.3% (inactive)
20,N=c1ncn(CC=Cc2ccccc2)c2nc[nH]c12,15.2% (inactive)
21,Cc1ccc(C)c(C(=N)c2ccccc2Cc2ccccc2)c1,-12.5% (inactive)
22,Nc1nc(Cc2ccccc2)nc(Cc2ccccc2)c1-c1ccccc1,29% (active)
23,O=C(O)CCc1ccc(-c2ccccc2)[nH]1,-28.1% (active)
24,Nc1ccc(S(=O)(=[OH+])[NH2+]c2ncccn2)cc1.[Ag+],89.5% (active)
25,OCC1OC(O)C(N=Cc2ccc3c(c2)OCO3)C(O)C1O (stereo unspecified),-14.8% (inactive)
26,O=C(O)CCCSc1ccccc1,8.71% (inactive)

row,SMILES,hERG blockade
1,Nc1ccc(S(=O)(=O)NCCS(=O)(=O)O)cc1,-20.3% (active)
2,CC(CO)(CO)N=Cc1cc(I)cc(I)c1O,5% (inactive)
3,COc1cccc(CSCC(=O)O)c1,3.08% (inactive)
4,O=[N+]([O-])c1cc(Cc2cc([N+](=O)[O-])c3cccnc3c2O)c(O)c2ncccc12,-5.37% (inactive)
5,COc1cc(NCCC2CCCCN2)c2ncccc2c1 (stereo unspecified),7.01% (inactive)
6,O=C(O)C(=Cc1ccncc1)c1cccc2ccccc12,0.772% (inactive)
7,c1ccc(CCCNc2nnnc3ccccc23)cc1,3.75% (inactive)
8,O=C(CC(=O)c1ccncc1)c1ccccc1,10.3% (inactive)
9,O=C(O)c1cscc1Cc1cccs1,-9.17% (inactive)
10,CN(CC(=O)O)Cc1c(O)c(Cl)cc(Cl)c1Cl,-16.4% (inactive)
11,O=C(O)C(Cc1cc(I)c(O)c(I)c1)C1CCCCC1 (stereo unspecified),35.2% (active)
12,Cc1cc(Cc2cc(C)cc(C(C)(C)C)c2O)c(O)c(Cc2cc(C)cc(C(C)(C)C)c2O)c1,15.5% (inactive)
13,CCOC(=O)c1c2c(n3ccccc13)C(=O)c1ccccc1C2=O,8.67% (inactive)
14,CC(NC(=O)C1(N)CCCC1)C(=O)O (stereo unspecified),-5.06% (inactive)
15,CC12CCC(=O)C=C1CCC1C2CCC2(C)C(C(=O)Cn3cnc4c(=S)nc[nH]c43)CCC12 (stereo unspecified),12.1% (inactive)
16,C(=NNc1ccccn1)c1cccnc1,20.3% (active)
17,CC1(CCOCc2ccccc2)NC(=O)NC1=O (stereo unspecified),-3.15% (inactive)
18,Clc1ccc(CSCCc2ccncc2)cc1Cl,14.8% (inactive)
19,CC1(CCC(=O)OC2CCCCC2)OCCO1,-7.92% (inactive)
20,CCOc1ccccc1Nc1ccc(N)cc1S(=O)(=O)O,0.163% (inactive)
21,NCCNCC1CCNCC1,-1.79% (inactive)
22,CC(CN(C)C)C(=O)c1ccccc1C(=O)O (stereo unspecified),0.354% (inactive)
23,SC1CCCN(Cc2ccccc2)C1 (stereo unspecified),10.8% (inactive)
24,Cc1ccc(S(=O)(=O)N=Nc2c(O)[nH]c3cc(O)c(C(=O)O)cc23)cc1,-2.22% (inactive)
25,O=C(O)C1CCCCC1C(=O)Nc1nc2ccccc2[nH]1 (stereo unspecified),28.5% (active)
26,CN(C)CCC(C(=O)C(C)(C)C)c1ccccn1 (stereo unspecified),-9.42% (inactive)

row,SMILES,hERG blockade
1,O=C(O)C(Cc1c[nH]c2ccccc12)N1C(=O)c2ccccc2C1=O (stereo unspecified),-13.6% (inactive)
2,O=C(O)CCc1nc2ccccc2[nH]1,-3.47% (inactive)
3,CC(=NCC(=O)O)c1ccccc1,-2.03% (inactive)
4,c1ccc2c(c1)C(=Nc1ccc(N=C3c4ccccc4-c4ccccc43)cc1)c1ccccc1-2,6.51% (inactive)
5,Nc1cc(S(=O)(=O)O)cc2ccc(S(=O)(=O)O)cc12,-2.77% (inactive)
6,NC1C2C(CC(=O)O)OCC=C3CN4CCC1(C(=O)C(=O)O)C4CC32 (stereo unspecified),13% (inactive)
7,OC(c1cc(-c2ccccc2)nc2c1ccc1ccccc12)C1CCCCN1 (stereo unspecified),26.8% (active)
8,O=C1C=C(N2CCN(c3ccccn3)CC2)C(=O)c2c(O)ccc(O)c21,23.2% (active)
9,NCc1nnn(Cc2ccccc2)c1N,0.879% (inactive)
10,CC12CCC(=O)C=C1CCC1C2CCC2(C)C(C(=O)COS(=O)(=O)c3ccc(Br)cc3)CCC12 (stereo unspecified),17% (inactive)
11,CC(=O)Nc1cc(CN2CCCCC2)c(O)c2ncccc12,-2.13% (inactive)
12,Clc1cc2c(c(CSC3=NCN(CC4CC4)CN3)c1)OCOC2,8.37% (inactive)
13,CN(C)CN1CSC(=S)N(CN(C)C)C1,-7.7% (inactive)
14,Nc1nc(N)c(CCCCc2ccccc2)c(N)n1,26.6% (active)
15,Cc1cccc(CNc2ncnc3[nH]ncc23)c1,-7.57% (inactive)
16,NC1=C(O)C(=O)C(c2c[nH]c3ccc(OCc4ccccc4)cc23)O1 (stereo unspecified),12.8% (inactive)
17,N#CNC(N)=Nc1ccc(Cl)cc1,-2.36% (inactive)
18,CC(CCC(=O)O)(c1ccc(O)cc1)c1ccc(O)cc1,4.36% (inactive)
19,CC(=O)C1(N=Nc2ccc(S(N)(=O)=O)cc2)CCOC1=O (stereo unspecified),-10.6% (inactive)
20,CC(C)CN(CC#N)CC(C)C,1.01% (inactive)
21,Fc1cccc(Cl)c1C=NN=C1c2ccccc2-c2ccccc21,4.24% (inactive)
22,Nc1nc(N)nc(CCCCc2nc(N)nc(N)n2)n1,8.11% (inactive)
23,c1ccc2c(CSCc3cccc4ccccc34)cccc2c1,13.9% (inactive)
